SMILES strings stand for the structures. Records with an inconclusive call do not appear. Entries that show only a call come without a potency. The source made the active and inactive calls. Calls follow the shape of the dose curve; as a rule, active = well fitted inhibition curve with a large enough effect; inconclusive = small, poorly fitted or top-dose-only effect, or effect the other way, or another doubt; inactive = no such curve, though single readings can be large or run the other way.
Potency is read from the fitted curve at half-maximal effect.

This assay in a line: Confirmation Concentration-Response Assay for lipid storage modulators. Also: nearly all actives have a fitted effect of over 80% in size. The conditions noted are these: Drosophila S3 cells, lipid droplet BODIPY/CellTracker ratio, 18-24 h; series mostly up to 46.1 µM. In outline:
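Cells at 5,000/well received compound as a titration plus oleic acid (added as 400 uM solution) and were incubated 18–24 h at 24 °C. BODIPY 493/503 lipid signal and CellTracker Red cell count were read by 488-nm laser-scanning cytometry. Activity was normalised to 20 uM Triacsin C.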
For the compound `COc1ccc(CCNC(=O)c2cc3sc(Cl)cc3n2C)cc1OC`, the Potency result is “inactive”.

As for `CCOC(=O)c1cc2c(ccn2C)n1CC(=O)N1C(C)CCCC1C` (stereo not given), the Potency was 11.2 µM (active).

In the case of `OCCNc1c2ccccc2nc2c(F)c(F)c(F)c(F)c12`, the Potency was 8.65 µM (active).

For the compound `COc1cccc(C(=O)O[C@@H]2[C@H](Cc3ccccc3)NS(=O)(=O)[C@H]3C[C@@H]4C=C[C@]23O4)c1`, the Potency was 11.2 µM (active).

Consider `COc1ccc(CCNC(=O)CSc2nnc(CNc3ccc(Cl)cc3)o2)cc1OC`, for which the Potency result was “inactive”.

On to `CC(=O)Nc1cccc(C(=O)NC2CCCc3c2cnn3-c2ccccc2F)c1` (stereo not given), for which the Potency is 14.1 µM (active).

`COc1ccc(CCNC(=O)CSc2nc(O)cc(=O)[nH]2)cc1OC`: the Potency result is “inactive”.

With `COC(=O)c1cc(C)sc1NC(=O)C1CC(=O)NN1Cc1ccccc1` (stereo not given), the Potency is 1.41 µM (active).

Turning to `COc1ccc(NC(=O)NC2(C(=O)N3CCCC(C)C3)CCCCC2)cc1` (stereo not given), the Potency result was “inactive”.

For `CN(C1=C(N2CCOCC2)C(=O)c2ccccc2C1=O)c1ccccc1`, the Potency is 6.28 µM (active).

In the case of `Cc1ccccc1C(=O)N1CCC(C(=O)Nc2ccc(S(=O)(=O)N3CCCCC3)cc2)CC1`, the Potency result was “inactive”.

Turning to `Nc1c(C(=O)C2CC2)sc2nc(-c3ccccc3)cc(C(F)(F)F)c12`, the Potency was 1.58 µM (active).

Take `CCC(=O)c1ccc(OCC(=O)Nc2ccc(N3CCOCC3)cc2N2CCOCC2)cc1`: the Potency result is “inactive”.

Turning to `COc1ccc(CCNC(=O)CCCn2nc(C)n3ccnc3c2=O)cc1OC`, the Potency entry is “inactive”.

With `COC(c1ccccc1)c1nnc(CCC(=O)NC2C3CC4CC(C3)CC2C4)o1` (stereo not given), the Potency is 5.6 µM (active).

With `Cc1ccc(NCc2ccc(O)c3ncccc23)cc1`, the Potency result was “inactive”.

With `CNC(=O)NC(=O)C(C)OC(=O)c1c2c(nc3ccccc13)/C(=C/c1cccs1)CC2` (stereo not given), the Potency is 0.141 µM (active).

Take `COc1ccc(CCNC(=O)Cn2cccc2C(=O)c2ccccc2C)cc1OC`: the Potency result was “inactive”.

Regarding `CCOC(=O)C1CCN(C(=O)C2(NC(=O)Nc3ccccc3Cl)CCCCC2)CC1`, the Potency was 0.628 µM (active).

With `CSCCC(NS(=O)(=O)c1ccc2c(c1)OCCO2)C(=O)N(C)Cc1ccc(C)cc1` (stereo not given), the Potency result was “inactive”.

Values taken from PubChem BioAssay AID1569 (National Center for Advancing Translational Sciences (NCATS), 2009).
